Experiment [1] can be described thus: A CellTox Green Cytotoxicity Assay to monitor cytotoxicity in HepG2 cells - 8 hour (AID 1224890). Note: nearly all actives have a fitted effect of over 45% in size. In outline: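 Read-out is fluorescence of a cyanine dye excluded from live cells that stains DNA of dead HepG2 cells, with signal proportional to cytotoxicity. Plates were read at 0, 8, 16, 24, 32 and 40 h after compound addition.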
Experiment [2] is described as follows: qHTS assay to identify small molecule antagonists of the estrogen receptor alpha (ER-alpha) signaling pathway using the BG1 cell line in the presence of 0.1 nM 17-beta-estradiol - cell viability counter screen (AID 1259241). Note: nearly all actives have a fitted effect of over 40% in size. A digest of the protocol: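 VM7Luc4E2, 4,000 cells/well, phenol red-free medium + 10% charcoal-stripped FBS; 24 hr plating; cpd + 0.1 nM E2 final, 22 hr 37C/5% CO2; CellTiter-Fluor 30 min, fluorescence.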
For orientation: In qHTS, concentration-response curves come from the screen itself.

A short description of experiment [3]: qHTS assay to identify small molecule antagonists of the androgen receptor (AR) signaling pathway using the MDA cell line in the presence of 0.5 nM R1881 - cell viability counter screen (AID 1259242). Note: nearly all actives have a fitted effect of over 45% in size. In outline: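 Counter screen for cytotoxicity run in the same wells as the AR antagonist reporter screen: MDA-kb2 cells were treated 16 hr with test compounds and 0.5 nM R1881, then live-cell protease activity was measured by fluorescence.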

The target of experiment [4] is Estrogen receptor (Homo sapiens) (UniProt P03372). The experiment in a line: qHTS assay to identify small molecule antagonists of the estrogen receptor alpha (ER-alpha) signaling pathway using the BG1 cell line in the presence of 0.1 nM 17-beta-estradiol (AID 1259244). Note: nearly all actives have a fitted effect of over 50% in size. Note: potency is the fitted concentration of half-maximal effect. In outline: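 Cells: VM7Luc4E2, endogenous ER-alpha, 4x ERE-luc stable. Pre-culture 5 d, phenol red-free, charcoal-stripped FBS. Plated 24 h, compound + E2 0.1 nM final, 22 h 37C/5% CO2. Readout ONE-Glo luminescence.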

A short description of experiment [5]: qHTS assay to identify small molecule phospholipidosis (PLD) inducers (AID 1259344; active = well fitted curve in the direction sought with a large enough effect; an effect the other way counts as inactive or inconclusive). In outline: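 HepG2 cells grown on collagen I take up LipidTOX Red while exposed to compound for 24 h; after fixation they are imaged at 20x and pit metrics are extracted.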
Experiment [6] can be described thus: qHTS assay to identify small molecule HDAC inhibitors (AID 1259364). Note: nearly all actives have a fitted effect of over 45% in size. Note: potency is the fitted concentration of half-maximal effect. A digest of the protocol: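 Luminescence from a cell-permeant luminogenic class I/II HDAC substrate reports endogenous deacetylase activity in intact HCT-116 cells treated with compounds for 2 h.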
Experiment [7] is described as follows: qHTS assay to identify small molecule HDAC inhibitors - cell viability counter screen (AID 1259365). Note: series mostly up to about 92 µM; nearly all actives have a fitted effect of over 50% in size. A digest of the protocol:
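Luminescence from CellTiter-Glo, developed 30min at room temperature, reports viability of wild-type HCT-116 cells treated 2hr with compounds at 37 C and 5% CO2 after overnight plating.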

A short description of experiment [8]: qHTS assay to identify small molecule agonists of the sonic hedgehog signaling (Shh) pathway - cell viability counter screen (AID 1259366). Note: nearly all actives have a fitted effect of over 50% in size. A digest of the protocol: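 Cytotoxicity counter screen run in the same wells as the Shh reporter assay. NIH/3T3 cells carrying a Gli1 response element–driven luciferase were treated with DMSO-dissolved compounds for 24hr, and live-cell protease activity was measured with CellTiter-Fluor.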

Experiment [9] is described as follows: qHTS assay to identify small molecule antagonists of the sonic hedgehog signaling (Shh) pathway - cell viability counter screen (AID 1259367). Note: nearly all actives have a fitted effect of over 55% in size. In outline:
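After a 4 hr settling period, 3T3 Gli1-Luc cells were treated with DMSO-dissolved chemicals and conditioned medium, kept 24 hr at 37C in 5% CO2, and assayed for viability by CellTiter-Fluor fluorescence following 1 hr reagent incubation.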

SMILES strings stand for the structures. Values without a mark were called inactive. Records with an inconclusive call do not appear. Calls of active or inactive are those of the source. Unless noted, calls come from the whole dose curve; as a rule, active = well fitted curve in the direction sought with a large enough effect in the repeat runs; inconclusive = weak or mixed curves; inactive = no such curve, though single readings can be large; an effect the other way counts as inactive or inconclusive.

Chain of Estrogen receptor (Homo sapiens) (P03372 whole entry, looked up): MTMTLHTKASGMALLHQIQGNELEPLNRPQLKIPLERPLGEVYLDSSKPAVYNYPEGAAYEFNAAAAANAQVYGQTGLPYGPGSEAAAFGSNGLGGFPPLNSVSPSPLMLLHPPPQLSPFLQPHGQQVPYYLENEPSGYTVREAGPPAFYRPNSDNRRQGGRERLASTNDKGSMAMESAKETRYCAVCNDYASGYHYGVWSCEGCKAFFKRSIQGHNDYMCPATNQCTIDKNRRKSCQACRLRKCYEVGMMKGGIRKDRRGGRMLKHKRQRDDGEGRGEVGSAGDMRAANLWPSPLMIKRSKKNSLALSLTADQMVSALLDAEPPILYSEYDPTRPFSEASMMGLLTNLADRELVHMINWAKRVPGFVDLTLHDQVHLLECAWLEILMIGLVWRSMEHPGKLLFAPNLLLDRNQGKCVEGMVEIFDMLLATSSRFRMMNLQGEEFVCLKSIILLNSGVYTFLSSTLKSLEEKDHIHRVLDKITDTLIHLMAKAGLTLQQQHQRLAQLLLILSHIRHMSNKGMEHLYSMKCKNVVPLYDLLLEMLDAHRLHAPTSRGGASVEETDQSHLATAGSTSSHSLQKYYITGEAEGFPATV

With `CC(C)=CCC1C(=O)N(c2ccccc2)N(c2ccccc2)C1=O`, the Potency entry in experiment [1], in [2], in [3], in [4], in experiment [5] and in experiment [6] was “inactive” each time. Further, the Potency entry in experiment [7], in [8] and in experiment [9] was “inactive” in each case.
Turning to `CC1(C)O[C@@H]2C[C@H]3[C@@H]4C[C@H](F)C5=CC(=O)C=C[C@]5(C)[C@H]4[C@@H](O)C[C@]3(C)[C@]2(C(=O)CO)O1`, the Potency result in [1], in experiment [2], in experiment [3], in experiment [4], in experiment [5] and in experiment [6] was “inactive” throughout. The Potency result in experiment [7], in [8] and in experiment [9] was “inactive” each time.
Regarding `Clc1ccc(Nc2nnc(Cc3ccncc3)c3ccccc23)cc1`, the Potency result in experiment [1], in experiment [2], in experiment [3], in [5] and in experiment [7] was “inactive” throughout. The Potency in experiment [4] is 29.8 µM (active).
With `C=C(C)CCCC(C)CCO` (centres undefined), the Potency result in experiment [1], in experiment [2], in experiment [3], in experiment [4], in experiment [6] and in [7] was “inactive” in each case. The Potency entry in experiment [8] and in [9] was “inactive” throughout.
Turning to `OCCOCC#CCOCCO`, the Potency result in [1], in [2], in experiment [3], in [4], in experiment [7] and in experiment [8] was “inactive” throughout. Moreover, the Potency result in experiment [9] was “inactive”.
For `CCC1NC(=O)c2cc(S(N)(=O)=O)c(Cl)cc2N1` (centres undefined), the Potency entry in [1], in [2], in experiment [3], in experiment [5], in experiment [6] and in experiment [7] was “inactive” throughout. The Potency result in experiment [8] and in [9] was “inactive” in each case.
Take `Oc1cccc(Nc2ccccc2)c1`: the Potency result in experiment [1], in [2], in [3], in [4], in [6] and in experiment [7] was “inactive” throughout. The Potency entry in experiment [9] was “inactive”.
On to `O=c1[nH]ncc2ccccc12`, for which the Potency result in experiment [1], in experiment [2], in experiment [3], in experiment [4], in experiment [8] and in experiment [9] was “inactive” in each case.
On to `O=C(O)CCCCCCCCCCCBr`, for which the Potency result in [1], in [2], in [3], in experiment [4], in [7] and in experiment [8] was “inactive” each time. In addition, in experiment [9], the Potency result was “inactive”. In experiment [6], the Potency was 24.4 µM (active).
In the case of `C/C=C\C/C=C/CCCCCCCCOC(C)=O`, the Potency entry in experiment [1], in [2], in experiment [3], in experiment [4], in experiment [6] and in experiment [7] was “inactive” each time. The Potency result in [8] and in [9] was “inactive” each time.
Take `CCCCCCCCCCC(=O)O`: the Potency result in [1], in experiment [2], in experiment [3], in [4], in [6] and in [7] was “inactive” throughout. Moreover, the Potency result in [8] and in experiment [9] was “inactive” each time.
For the compound `CN1C(=O)c2ccccc2C1=O`, the Potency entry in experiment [1], in [2], in experiment [3], in experiment [5], in [6] and in [7] was “inactive” each time. Besides, in experiment [8], the Potency result was “inactive”.
`O=C(O)c1ccc(OCCCOc2ccc(C(=O)O)cc2)cc1`: the Potency entry in experiment [1], in [2], in experiment [3], in experiment [5], in [6] and in experiment [7] was “inactive” each time. The Potency result in experiment [8] and in experiment [9] was “inactive” in each case.
Turning to `CCC(C)(C)OC`, the Potency result in [1], in experiment [2], in [3], in [4], in experiment [6] and in [7] was “inactive” in each case. Moreover, the Potency result in [8] and in [9] was “inactive” in each case.
Turning to `CC1(C)[C@@H](OC(=O)CCC(=O)O)CC[C@]2(C)[C@H]3C(=O)C=C4[C@@H]5C[C@@](C)(C(=O)O)CC[C@]5(C)CC[C@@]4(C)[C@]3(C)CC[C@@H]12`, the Potency entry in experiment [1], in [2], in experiment [3], in experiment [5], in experiment [6] and in experiment [7] was “inactive” each time. The Potency result in [8] and in experiment [9] was “inactive” in each case.
On to `C=C1CCC2CC1C2(C)C` (centres undefined), for which the Potency entry in experiment [1], in experiment [2], in experiment [3], in experiment [4], in experiment [6] and in experiment [7] was “inactive” in each case. For the same compound, the Potency entry in experiment [8] and in experiment [9] was “inactive” each time.
Take `Cc1cc(C)c(N)cc1C`: the Potency entry in [1], in experiment [2], in [3], in experiment [4], in experiment [6] and in experiment [7] was “inactive” each time. The Potency entry in experiment [8] and in experiment [9] was “inactive” throughout.
For the compound `CN1C(C(=O)Nc2ccccn2)=C(O)c2sccc2S1(=O)=O`, the Potency entry in experiment [1], in experiment [2], in experiment [3], in [4], in experiment [6] and in experiment [7] was “inactive” in each case. Also, the Potency result in experiment [8] and in experiment [9] was “inactive” each time.
In the case of `N#CCc1ccc(Cl)cc1Cl`, the Potency entry in experiment [1], in [2], in experiment [3], in [4], in experiment [6] and in [8] was “inactive” in each case. The Potency entry in experiment [9] is “inactive”.
Consider `O=c1[nH]c2ccc(Cl)cc2o1`, for which the Potency entry in experiment [1], in [2], in experiment [3], in experiment [4], in experiment [6] and in experiment [7] was “inactive” in each case. For the same compound, the Potency entry in [8] and in experiment [9] was “inactive” in each case.
As for `C=COCC(C)C`, the Potency result in experiment [1], in experiment [2], in experiment [3], in experiment [4], in experiment [6] and in experiment [7] was “inactive” throughout. In addition, the Potency result in experiment [8] and in [9] was “inactive” each time.
Regarding `Cc1ccccc1S`, the Potency result in experiment [1], in experiment [2], in experiment [3], in [4], in experiment [6] and in experiment [7] was “inactive” in each case. The Potency entry in experiment [8] and in experiment [9] was “inactive” in each case.
For the compound `CC(CO)CO`, the Potency result in [1], in [2], in experiment [3], in experiment [4], in experiment [6] and in experiment [7] was “inactive” throughout. The Potency result in [8] and in experiment [9] was “inactive” in each case.
On to `CC(=O)c1cc2ccccc2s1`, for which the Potency result in experiment [1], in [2], in [3], in experiment [4], in experiment [7] and in [8] was “inactive” throughout. For the same compound, the Potency entry in experiment [9] is “inactive”.
`CCCCC(CC)COP(=O)(O)O` (centres undefined): the Potency result in experiment [1], in experiment [2], in [3], in [4], in experiment [8] and in [9] was “inactive” each time.
`C1C[C@@H]2[C@H]3CC[C@H](C3)[C@@H]2C1`: the Potency entry in experiment [1], in [2], in [3], in experiment [4], in [6] and in [7] was “inactive” in each case. For the same compound, the Potency entry in experiment [8] and in experiment [9] was “inactive” throughout.
`CC1(CN2CCC(n3c(=O)[nH]c4ccccc43)CC2)OCc2ccccc2-n2cccc21` (centres undefined): the Potency entry in experiment [1], in experiment [2], in experiment [3], in [6], in [7] and in experiment [8] was “inactive” in each case. The Potency result in experiment [9] was “inactive”. Moreover, in [4], the Potency is 29.8 µM (active).
Turning to `CC(=O)[C@H]1[C@H](C#N)C[C@H]2[C@@H]3CC=C4C[C@@H](O)CC[C@]4(C)[C@H]3CC[C@@]21C`, the Potency result in experiment [1], in experiment [2], in experiment [3], in [4], in [7] and in [8] was “inactive” in each case. Also, in experiment [9], the Potency entry is “inactive”.
